From PubChem BioAssay AID624483 (NMMLSC, 2012) come the findings set out here.

SMILES strings stand for the structures. Screen size: about 360,000 compounds; about 11,000 (3.1%) were called active. Not shown: some 2% with an inconclusive outcome. The full list was thinned out, with actives kept by preference. Unmarked numbers belong to inactive results. Rule as the data show it: active = fluorescence intensity above about 16000; inconclusive = no clear call, values can overlap the other calls; inactive = below that.

This assay can be described thus: counter-screen for toxin protease inhibitors: compound fluorescence, primary screen, artefact control for toxin protease inhibitor project, biochemical, multiplex microsphere, HTS (AID 624483). The note with it: compound autofluorescence counterscreen, microsphere flow cytometry; hits give high values. In general terms: The purpose of a counterscreen is to sort out artefacts and off-target activity.
For `O=C(CSc1nccc(=O)[nH]1)Nc1ccc(N2CCOCC2)c(Cl)c1`, the fluorescence intensity was 3800.

On to `O=C1COc2ccc(NC(=O)N3CCN(c4ccc(F)cc4)CC3)cc2N1`, for which the fluorescence intensity was 22400 (active).

`CC(=O)N1CCN(CC(c2ccccc2)c2ccccc2)CC1`: the fluorescence intensity was 3040.

On to `CCOC(=O)[C@]12CCCC=C1N(Cc1ccc3c(c1)OCO3)C(=O)[C@H](CC(=O)N1CCN(C(=O)c3ccco3)CC1)C2`, for which the fluorescence intensity was 3930.

For the compound `O=C(CCc1ccc(S(=O)(=O)N2CCOCC2)cc1)NN=C1CCCCCCC1`, the fluorescence intensity was 2120.

In the case of `Cn1c2ccccc2n2c(=O)c(=O)n(CC(=O)c3ccc(F)cc3)nc12`, the fluorescence intensity was 8720.

As for `CC(C)C(C)NC(=O)COc1ncnc2ccccc12` (stereo not drawn), the fluorescence intensity was 2080.

`C[C@@H]1CN([C@@H](C)CO)C(=O)c2cc(Br)cnc2O[C@H]1CN(C)Cc1ccc(-c2ccccc2)cc1`: the fluorescence intensity was 2930.

In the case of `COc1cc(OC)cc(C(=O)NCC(=O)OCc2csc(-c3ccccc3)n2)c1`, the fluorescence intensity was 9780.

On to `COc1cc(NC(=O)c2ccccc2)c(OC)cc1NC(=O)Cc1ccccc1`, for which the fluorescence intensity was 4090.

Consider `CSc1ccc(CCNC(=O)CS(=O)(=O)Cc2nc(-c3ccccc3F)oc2C)cc1`, for which the fluorescence intensity was 5680.

On to `CCOC(=O)C1=C(CN2CCCCCC2)NC(=O)NC1c1cccc([N+](=O)[O-])c1` (stereo not drawn), for which the fluorescence intensity is 4620.

As for `CC(C)c1ccc(NC(=O)NC2CCCCC2)cc1`, the fluorescence intensity was 10400.

Regarding `C=CCc1cccc2cc(C(=O)NC3CCCC3)c(=O)oc12`, the fluorescence intensity is 2230.

Regarding `COc1ccc(/C=C2/CCCc3ccccc3C2=O)cc1`, the fluorescence intensity is 3030.

On to `CCCOc1ccc(F)cc1-c1cc(C(=O)Nc2ccc(F)c(Cl)c2)[nH]n1`, for which the fluorescence intensity is 3800.

On to `O=C(CCC(=O)NNc1nc2ccccc2c2nc(-c3ccccc3)nn12)NCCCN1CCCC1=O`, for which the fluorescence intensity was 2420.

As to `O=C(NC1(C(F)(F)F)NC(=O)N(Cc2cccnc2)C1=O)c1ccccc1Cl` (stereo not drawn), the fluorescence intensity is 21200 (active).

In the case of `CC1(C(=O)NS(=O)(=O)c2ccccc2Cl)CCN1C(=O)c1cccc(F)c1` (stereo not drawn), the fluorescence intensity is 2940.

In the case of `COc1ccc(C2=NOC(C(=O)NCc3ccco3)C2)cc1OC` (stereo not drawn), the fluorescence intensity was 21200 (active).

Regarding `CCNC(=O)N1CCN(S(=O)(=O)c2ccc3c(c2)OCCCO3)CC1`, the fluorescence intensity was 5340.

Take `CCOC(=O)C1C(=O)NC(N2CCN(c3ccccc3)CC2)=NC1c1ccco1` (stereo not drawn): the fluorescence intensity was 23400 (active).

Regarding `COc1ccc(C(NC(=O)C2CCN(CCCc3ccccc3)CC2)c2cccs2)cc1` (stereo not drawn), the fluorescence intensity is 3340.

Regarding `COc1cc(Cl)cc(C2NC(=O)NC(C)=C2C(=O)NCc2ccccc2)c1O` (stereo not drawn), the fluorescence intensity is 6250.

Regarding `CC(C)c1cc(C(N)=O)c(NC(=O)c2cccc(COc3ccc(Br)cc3)c2)s1`, the fluorescence intensity is 22100 (active).

On to `CC(=O)c1cc2c(cc1NC(=O)CN1CCCCCC1)OCO2`, for which the fluorescence intensity was 3760.

Take `COc1ccc(CCNC(=O)C2CCCN(S(=O)(=O)c3ccc(OC)cc3)C2)cc1` (stereo not drawn): the fluorescence intensity is 5700.

Regarding `COc1ccc(-n2c(C)cc(C(=O)COC(=O)c3cc(OC)c(OC)cc3NC(=O)c3cccs3)c2C)cc1`, the fluorescence intensity is 2450.

In the case of `COC(=O)[C@@]1(Cc2ccc(F)cc2)[C@H]2c3cc(C(=O)N4CCCC4)n(C[C@H](O)CO)c3C[C@H]2CN1C(=O)c1ccccc1`, the fluorescence intensity is 4320.

In the case of `O=C(Cc1ccc(Cl)cc1)NCc1nc(-c2ccccc2)no1`, the fluorescence intensity was 3500.

In the case of `O=C(OCc1cn(-c2ccc(Cl)c(Cl)c2)nn1)c1ccccc1Cl`, the fluorescence intensity was 23100 (active).

With `COc1ccc(CC(=O)Nc2c(C(N)=O)oc3ccccc23)cc1`, the fluorescence intensity is 6330.

For `CNC(=O)c1csc(-c2ccccc2)n1`, the fluorescence intensity was 22300 (active).

As to `Cc1ccccc1C(=O)NNC(=O)CN1C(=O)c2ccccc2C1=O`, the fluorescence intensity was 2780.

On to `COc1ccc(C(O)c2nc(-c3ccc(OC)nc3)cs2)cc1` (stereo not drawn), for which the fluorescence intensity is 3040.

As to `Cc1oc(-c2ccccc2F)nc1CS(=O)CC(=O)NCCN1CCCCC1C` (stereo not drawn), the fluorescence intensity was 5840.

As for `COc1ccc(S(=O)(=O)NC(=O)C2(C)CCN2C(=O)COc2ccc(Cl)cc2)cc1` (stereo not drawn), the fluorescence intensity is 3840.

On to `COc1cc(NC(=O)C2=CC(c3ccco3)=NS(=O)(=O)N2C)cc(OC)c1OC`, for which the fluorescence intensity is 4170.

In the case of `Nc1ccc(SCCN2C(=O)c3ccccc3C2=O)cc1`, the fluorescence intensity was 19900 (active).

On to `CCC1=[N+]([O-])C(C)(/C(C)=N\O)N(O)C1(C)C` (stereo not drawn), for which the fluorescence intensity was 9530.

With `CCOC(=O)c1cc2cc(OC)ccc2n1C1CCN(C)CC1`, the fluorescence intensity is 5150.

As to `CCn1ncc(C2=NOC(C(=O)Nc3ccccc3C(=O)OC)C2)c1C` (stereo not drawn), the fluorescence intensity is 21900 (active).

As to `Brc1ccc(C2=CC(c3ccco3)n3ncnc3N2)cc1` (stereo not drawn), the fluorescence intensity was 9350.

For the compound `CC(C)Nc1nc(NCCOc2ccccc2Cl)c2sccc2n1`, the fluorescence intensity is 4090.

For the compound `Cn1c(SCC(=O)C(C)(C)C)nnc1-c1ccccn1`, the fluorescence intensity was 9760.

Take `CCOC(=O)c1nnn(-c2nonc2OC)c1-c1ccccc1`: the fluorescence intensity is 20500 (active).

`COc1ccc(OC)c(C(=O)c2ccc(C(=O)O)cc2)c1`: the fluorescence intensity is 16800 (active).

`CCOC(=O)c1[nH]c(C)c(C(=O)OCC(=O)N2c3ccccc3CC2C)c1C` (stereo not drawn): the fluorescence intensity is 19700 (active).

For `CCOC1=C2[C@H]([C@H]3C(=O)N(c4ccccc4)C(=O)[C@H]3C1)[C@@H](c1ccccc1)N(S(=O)(=O)c1ccc(C)cc1)[C@H]2c1ccccc1`, the fluorescence intensity is 5740.

Take `CC(C)c1ccc(NC(=O)COC(=O)c2ccc(CN3CCCC3=O)cc2)cc1`: the fluorescence intensity is 3760.

Consider `CCCOc1ccccc1C1CC(=O)Nc2cc3c(cc21)OCO3` (stereo not drawn), for which the fluorescence intensity is 3540.

For the compound `Cc1cc(C)nc(NNC2=CC(=O)CC(C)(C)C2)n1`, the fluorescence intensity was 2520.

`Cc1cc(C)cc(Oc2nc3c(C)cccn3c(=O)c2/C=C(\C#N)C(=O)NC2CCS(=O)(=O)C2)c1` (stereo not drawn): the fluorescence intensity is 2120.

As for `CC(C)CCSc1ncnc2c1oc1nc3c(cc12)COC(C)(C)C3`, the fluorescence intensity was 23900 (active).

As to `CC(C(=O)NC1CCCC1)N1CCN(S(=O)(=O)c2ccccc2Cl)CC1` (stereo not drawn), the fluorescence intensity was 4750.

With `COc1ccc(/C=C/C(=O)c2c(O)cc(OC)cc2OC)cc1`, the fluorescence intensity is 5700.

Turning to `Cc1c(C(=O)Nc2ccccn2)oc2ccc(Br)cc12`, the fluorescence intensity was 5620.

In the case of `CCC(=O)N(CCc1ccccc1)Cc1cc2cc(C)ccc2[nH]c1=O`, the fluorescence intensity is 3090.

For the compound `O=S(=O)(NC1CC1)c1ccc2c3c(cccc13)CC2`, the fluorescence intensity was 4730.

In the case of `O=S(=O)(NC1CC1)c1ccc(F)c(F)c1`, the fluorescence intensity is 5500.

`O=C(O)c1cccnc1Sc1ncnc2sc3c(c12)CCC3`: the fluorescence intensity is 4510.

Turning to `OC[C@@H]1CN(Cc2cccs2)C[C@H](n2cnc3c(Nc4ccccc4)ncnc32)O1`, the fluorescence intensity is 2850.

As for `NC(=O)c1ccc(N2CCOCC2)nc1`, the fluorescence intensity is 2600.

As for `O=C(O)c1ccc(F)c(S(=O)(=O)Nc2ccccc2)c1`, the fluorescence intensity is 9990.

Take `Cc1cc(C)n(-c2nc(C(F)(F)F)nc3ccccc23)n1`: the fluorescence intensity is 3100.

`COCCN1C(=O)N(c2ccc(Cl)cc2)C(=O)C1CC(=O)Nc1cc(OC)cc(OC)c1` (stereo not drawn): the fluorescence intensity is 3750.

On to `CCOC(=O)c1cnc(COc2ccccc2Cl)[nH]c1=O`, for which the fluorescence intensity is 5960.

Regarding `CCOC(=O)c1cccc(NC(=O)CCn2nnc3ccccc32)c1`, the fluorescence intensity was 4180.

For the compound `O=C(Nc1ccccc1)c1ccccc1Br`, the fluorescence intensity was 3570.

`COc1cc(NS(=O)(=O)c2ccccc2)ccc1-n1nc(C)cc1C`: the fluorescence intensity is 17700 (active).

With `CCCNC(=O)COc1coc(CN2CCN(Cc3ccccc3)CC2)cc1=O`, the fluorescence intensity was 5680.

As for `CS(=O)(=O)C1=NN2C(=N)/C(=C\c3ccc(OCCOc4ccccc4)cc3)C(=O)N=C2S1`, the fluorescence intensity is 3680.

In the case of `COc1ccc(C2=NOC3(CC(=O)N(c4ccc(Cl)cc4)C3=O)C2)c(OC)c1` (stereo not drawn), the fluorescence intensity was 20500 (active).

Turning to `O=C(Nc1ccccc1N1CCN(C(=O)c2ccccc2)CC1)c1ccc2c(c1)OCO2`, the fluorescence intensity is 23400 (active).

Consider `COC(=O)c1ccc(C(=O)OC)c(NC(=S)N2CCN(c3cc(Cl)ccc3C)CC2)c1`, for which the fluorescence intensity was 2510.

`Cc1ccc(-c2nc(COC(=O)c3c(C)noc3C)cs2)cc1`: the fluorescence intensity is 9900.

Consider `O=C(CSc1ccc(-c2ccccc2)nn1)NCC1CCCO1` (stereo not drawn), for which the fluorescence intensity is 3400.

Regarding `CC1(C)CC(N(Cc2ccccc2)C(=O)Cc2ccccc2)CCO1` (stereo not drawn), the fluorescence intensity is 4030.

Consider `CCOc1ccc(CN(Cc2ccco2)S(=O)(=O)c2ccc(-n3cnnn3)c(OC)c2)cc1`, for which the fluorescence intensity was 11600.

Consider `CC1(C)OC(=O)C2=C(C[C@@H](C3CCCCC3)O[C@@H]2c2ccc(Cl)cc2)O1`, for which the fluorescence intensity is 6270.

For the compound `Cc1ccc(/C=N/NC(=O)c2sccc2OCc2ccc(F)cc2)cc1`, the fluorescence intensity is 3080.

With `C/C(=N/NC(=O)c1ccncc1)c1ccc2c(c1)OCO2`, the fluorescence intensity is 3750.

With `CCOC(=O)c1cc2cc(C)ccc2[nH]1`, the fluorescence intensity was 4370.

Turning to `COc1cccc(NC(=O)CCNS(=O)(=O)c2ccc3c(c2)oc(=O)n3C)c1`, the fluorescence intensity was 4240.

Consider `CCOC(=O)C1=CCC2C(=O)N(Cc3ccccc3)C(=O)C12` (stereo not drawn), for which the fluorescence intensity is 4910.

As to `CSc1cccc(NC(=S)N(C(C)C)C(C)c2ccccn2)c1` (stereo not drawn), the fluorescence intensity was 3430.

On to `COc1ccc(-c2ccc(C(=O)NCCN3CCOCC3)c3occc23)c(C)c1`, for which the fluorescence intensity is 3620.

For the compound `Cc1onc(-c2ccccc2)c1C(=O)N1CCN(S(=O)(=O)c2ccccc2C(F)(F)F)CC1`, the fluorescence intensity was 3570.

Consider `O=C(/C=C/c1cccs1)c1cc(Cl)ccc1OC(=O)N1CCOCC1`, for which the fluorescence intensity was 2170.

As to `Nc1ncnc2c1ncn2[C@@H]1O[C@H](C(=O)N2CCCN(Cc3ccccc3F)CC2)[C@@H](O)[C@H]1O`, the fluorescence intensity is 5460.

On to `COc1ccc(/C=N/Nc2nc3ccccc3c(=O)[nH]2)cc1`, for which the fluorescence intensity was 19400 (active).

In the case of `CCCCSc1[nH]c(=O)c(C(=O)OCC)cc1C#N`, the fluorescence intensity is 23400 (active).

`CCCCOc1ccc(-c2nnc(-c3ccco3)o2)cc1`: the fluorescence intensity is 21200 (active).
